# Article PMC10668032, “Altered binding affinity of SIX1-Q177R correlates with enhanced WNT5A and WNT pathway effector expression in Wilms tumor”
# Whole data set: some 33,000 sequences, median “e-score” near -0.05, cut for the highest 2% near 0.38. The entries come from a sample that favours the highest values as a whole.
# Target: T1, SIX1-Q177R homeodomain (human, UniProt Q15475 108-198, Q177R)
# T1 sequence: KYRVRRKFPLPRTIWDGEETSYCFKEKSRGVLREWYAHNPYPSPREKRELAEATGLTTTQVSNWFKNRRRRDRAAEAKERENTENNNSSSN
# Assay: universal protein binding microarray; Universal all-10-mer PBM (8x60K, AMADID 030236), 300 nM GST-tagged protein, Alexa Fluor 488 anti-GST; buffer, salt, pH and temperature not stated (as in Berger); high values mean tight binding
# Conditions: protein: ivt; tags: N-terminal GST; dsDNA, one strand shown
# Procedure, shortened: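 Homeodomains fused to GST were made by in vitro transcription/translation and measured by anti-GST western blot with a recombinant GST standard curve. At 300 nM final concentration, they were applied in duplicate to universal 'all 10-mer' protein binding microarrays (8×60K format).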
row,Sequence,binding signal
1,AATGACTC,0.245 ± 0.00746 E-score
2,CCGGGCGA,0.151 ± 0.0223 E-score
3,ACTCCACA,0.206 ± 0.00721 E-score
4,CGGGGTAG,0.221 ± 0.00415 E-score
5,AGGTGTGC,0.322 ± 0.019 E-score
6,AAGTGTCC,0.332 ± 0.00652 E-score
7,GATCCCCC,0.368 ± 0.0192 E-score
8,GACGTGTA,0.368 ± 0.0248 E-score
9,AAGTACAC,0.425 ± 0.0204 E-score
10,GACAACAC,0.386 ± 0.0047 E-score
11,CCCCAAAC,0.197 ± 0.0113 E-score
12,ACGGGAGT,0.186 ± 0.00625 E-score
13,CTGTGACA,0.21 ± 0.00229 E-score
14,GACCCCGC,0.248 ± 0.0275 E-score
15,ACACCTGG,0.448 ± 0.00897 E-score
16,GGAGGGGA,0.158 ± 0.02 E-score
17,CGTAGCAC,0.17194 ± 0.000163 E-score
18,GATAATAC,0.1568 ± 0.000269 E-score
19,AGTGCACA,0.171 ± 0.00742 E-score
20,CACACCTA,0.333 ± 0.00896 E-score
21,ACTGACAC,0.4777 ± 0.00257 E-score
22,CCCAAACA,0.208 ± 0.0371 E-score
23,GAGGGTAC,0.183 ± 0.0122 E-score

row,Sequence,binding signal
1,CCCGCGCA,0.176 ± 0.0199 E-score
2,ACAAACAC,0.379 ± 0.0204 E-score
3,ATACACAC,0.315 ± 0.0133 E-score
4,ACCCTTAC,0.158 ± 0.0125 E-score
5,GTGTTTCA,0.357 ± 0.00873 E-score
6,AGTGTGGC,0.193 ± 0.0161 E-score
7,GGGTGCCA,0.2 ± 0.0639 E-score
8,CACCCTGG,0.315 ± 0.016 E-score
9,ATACTCCC,0.162 ± 0.0435 E-score
10,GGCGAGGA,0.174 ± 0.0324 E-score
11,CACCGGGG,0.256 ± 0.0427 E-score
12,AAGTGTGG,0.169 ± 0.00659 E-score
13,GGTGTAAC,0.482 ± 0.00603 E-score
14,ATGGACAC,0.419 ± 0.00799 E-score
15,TCACTACA,0.225 ± 0.0148 E-score
16,CACCCATC,0.277 ± 0.0196 E-score
17,GTCCTACA,0.243 ± 0.0623 E-score
18,CATAACAC,0.426 ± 0.00624 E-score
19,ATCCCCTG,0.156 ± 0.0119 E-score
20,AACACTCG,0.337 ± 0.0357 E-score
21,AGGTGTGA,0.4098 ± 0.00286 E-score
22,CCGACCAC,0.192 ± 0.0175 E-score
23,CCCATGGA,0.189 ± 0.033 E-score

row,Sequence,binding signal
1,GCAGCACC,0.219 ± 0.0401 E-score
2,GGGTTTCA,0.15 ± 0.00187 E-score
3,CACGGAAA,0.188 ± 0.0559 E-score
4,ACCTCGGA,0.175 ± 0.0387 E-score
5,GTCTAACA,0.204 ± 0.0271 E-score
6,GCGGATAA,0.162 ± 0.0348 E-score
7,CGCGGGCA,0.276 ± 0.0364 E-score
8,ACACTAAT,0.333 ± 0.0159 E-score
9,ACACTTGA,0.376 ± 0.0165 E-score
10,CCCACCAC,0.158 ± 0.0233 E-score
11,TCGGGTAA,0.194 ± 0.00451 E-score
12,ACCGACAC,0.425 ± 0.0144 E-score
13,GCTTACAC,0.437 ± 0.0203 E-score
14,CGGTGCGC,0.221 ± 0.0195 E-score
15,ACGGGGTA,0.233 ± 0.00738 E-score
16,AAGGGTGT,0.4645 ± 0.00313 E-score
17,ACCGAACC,0.197 ± 0.00959 E-score
18,AAGGGGGT,0.293 ± 0.0313 E-score
19,GGGTACAC,0.443 ± 0.0111 E-score
20,CACCACCG,0.3551 ± 0.000962 E-score
21,CACGCAAA,0.251 ± 0.0233 E-score
22,CACCAACG,0.335 ± 0.0249 E-score
23,CACCGGAA,0.288 ± 0.0177 E-score

row,Sequence,binding signal
1,AAACACCC,0.45 ± 0.00506 E-score
2,CACGTATA,0.2103 ± 0.000226 E-score
3,CACGCGCA,0.212 ± 0.0332 E-score
4,ACACATGG,0.185 ± 0.0286 E-score
5,GGAGTGTA,0.417 ± 0.0148 E-score
6,GACACAAC,0.207 ± 0.0332 E-score
7,ACCTAACA,0.203 ± 0.0209 E-score
8,GCACACCC,0.396 ± 0.0314 E-score
9,ACCGGTGC,0.238 ± 0.0365 E-score
10,GGGGGTTA,0.293 ± 0.0288 E-score
11,ACCCCTGC,0.235 ± 0.0269 E-score
12,CTTGTGTA,0.154 ± 0.0563 E-score
13,CACTTAGC,0.179 ± 0.029 E-score
14,ACTCCCCT,0.249 ± 0.0205 E-score
15,ATATACAC,0.409 ± 0.0246 E-score
16,ACATGGGT,0.209 ± 0.0274 E-score
17,CGAGTGGA,0.166 ± 0.0322 E-score
18,AGGTAGTG,0.2489 ± 0.00187 E-score
19,GAGGTACA,0.252 ± 0.0061 E-score
20,CCCGGACA,0.233 ± 0.00728 E-score
21,ATAGGTGC,0.193 ± 0.00788 E-score
22,GAACCCCC,0.244 ± 0.0572 E-score
